Shown is part of a subset that was picked to be rich in hits.
DT40 TDP1 CPT: growth inhibition of DT40 Tdp1-/-;hTDP1 cells with camptothecin (screen for TDP1 inhibitors). chicken DT40 Tdp1-/-;hTDP1 cells + 20 nM CPT, ATP luminescence, 48 h. Potency, µM (series often up to 46.2 µM), without a hit: top-dose activity change, negative = growth inhibition, actives largely listed as inhibitors. 12% of 420,000 active. AID 686979; also: potency is read from the fitted curve at half-maximal effect; nearly all actives have a fitted effect of over 55% in size
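Chicken DT40 Tdp1-/- cells complemented with human TDP1, 400 cells/well, exposed to compounds plus 20 nM camptothecin for at least 48 h at 37 C; viability read as ATP content by CellTiter-Glo luminescence.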
12-LOX inh: inhibitors of human 12S-lipoxygenase ALOX12 | purified 12hLO, xylenol orange hydroperoxide absorbance | Potency, µM (top dose mostly 108 µM), for inactives: at the highest dose activity change, negative = inhibition, usual class: inhibitors | 1.1% of 580,000 active | AID 1671190; also: potency is read from the fitted curve at half-maximal effect
Target sequence (P18054 whole entry, looked up): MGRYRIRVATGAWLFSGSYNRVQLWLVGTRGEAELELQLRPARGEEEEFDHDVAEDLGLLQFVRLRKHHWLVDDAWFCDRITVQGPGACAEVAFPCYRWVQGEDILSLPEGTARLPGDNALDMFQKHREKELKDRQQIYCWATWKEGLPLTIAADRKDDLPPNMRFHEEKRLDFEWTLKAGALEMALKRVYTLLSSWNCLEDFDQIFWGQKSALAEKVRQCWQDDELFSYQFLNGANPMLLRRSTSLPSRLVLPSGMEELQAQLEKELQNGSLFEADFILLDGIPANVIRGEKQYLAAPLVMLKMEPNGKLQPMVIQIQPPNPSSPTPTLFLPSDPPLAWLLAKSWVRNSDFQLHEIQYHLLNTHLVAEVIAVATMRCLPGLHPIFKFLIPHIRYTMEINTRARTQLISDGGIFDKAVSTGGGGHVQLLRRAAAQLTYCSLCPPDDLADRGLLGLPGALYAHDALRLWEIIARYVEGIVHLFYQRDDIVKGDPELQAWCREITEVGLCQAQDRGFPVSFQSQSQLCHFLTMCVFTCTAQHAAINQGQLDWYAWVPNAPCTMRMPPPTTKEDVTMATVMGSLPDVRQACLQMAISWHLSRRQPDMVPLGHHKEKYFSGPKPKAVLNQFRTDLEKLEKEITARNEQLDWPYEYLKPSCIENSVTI
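Hydroperoxide product was detected by ferrous iron/xylenol orange as the 573 to 405 nm absorbance ratio. Arachidonic acid at 40 uM (final) was turned over for 30 min at room temperature by 150 nM human 12hLO, pH 7.0 Hepes buffer, after 15 min compound preincubation.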
HT1080 IDH1KD tx: toxicity to HT-1080 IDH1 knockdown cells (counter line); Potency, µM (top dose mostly 46.1 µM), for inactives: at the top dose activity, negative = toxicity, usual class: cytotoxic; 2% of 360,000 active; HT-1080 IDH1 knockdown viability, ATP luminescence, 48 h;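 also: potency is read from the fitted curve at half-maximal effect; 0% = DMSO wells and -100% = cell-free medium wells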
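CellTiter-Glo luminescence after 48 h compound exposure at 37 degrees C of IDH1-knockdown HT-1080 cells in 5% FBS RPMI. %Activity scaled between DMSO wells and cell-free media wells, with curves fitted and assigned curve classes.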
IL1B secr inh: inflammasome signaling inhibition, IL-1 beta readout; THP-1 LPS/ATP IL-1B secretion, AlphaLISA, 16 h; stronger effect = lower value; activity change, % at 57.5 µM; 4.7% of 360,000 active; AID 743279; in the data active = activity change below about -50%; inconclusive = mostly about -30% to -49%
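THP-1 cells pretreated 1 hr with compounds (up to 57.5 uM final), then stimulated with LPS (250 ng/mL final) plus ATP (1.25 mM final); secreted IL-1B measured by AlphaLISA after 16 hr, decreased signal indicating inhibition.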
TDP1 cell noCPT: qHTS for Inhibitors of human tyrosyl-DNA phosphodiesterase 1 (TDP1): qHTS in cells in absence of CPT. DT40 Tdp1-/- hTDP1 cells, no CPT, ATP luminescence, 48 h. Potency, µM (top dose mostly 46.2 µM), inactives show at the top dose activity change, negative = growth inhibition, most hits filed as inhibitors. 15% of 420,000 active. AID 686978, 2013; also: potency is read from the fitted curve at half-maximal effect; nearly all actives have a fitted effect of over 55% in size
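Luminescent ATP content (CellTiter-Glo) served as the growth readout. Knockout chicken DT40 cells expressing human TDP1 were exposed to compounds without camptothecin for a minimum 48 hr at 37 °C.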
HT1080NT lethal: kills 2HG-producing HT-1080-NT fibrosarcoma cells | 1.6% of 360,000 active | Potency, µM (highest dose often 46.1 µM), inactives show at the highest dose activity, negative = less viability, actives largely listed as cytotoxic | HT-1080-NT fibrosarcoma viability, CellTiter-Glo ATP luminescence, 48 h;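 also: NT is the 2HG producing partner of a matched IDH1 knockdown line; potency is read from the fitted curve at half-maximal effect; 0% = DMSO-treated cells and -100% = media-only wells without cells; nearly all actives have a fitted effect of over 55% in size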
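Toxicity toward the 2HG-producing NT line was scored as %Activity, normalised to DMSO and no-cell wells, from CellTiter-Glo luminescence after 48 hours' treatment.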
Active calls of the source: *; i = inactive; u = inconclusive; x = no result shown; [ ] = another dose, or the depositor's remark. Unless noted, calls follow the shape of the dose curve; as a rule, active = well fitted curve in the direction sought with a large enough effect; inconclusive = small, poorly fitted or top-dose-only effect, or another doubt; inactive = no such curve, though single readings can be large; an effect the other way counts as inactive or inconclusive. Unless noted, % is scaled to controls: 0 for no effect and ±100 for the full control effect.

SMILES | DT40 TDP1 CPT | 12-LOX inh | HT1080 IDH1KD tx | IL1B secr inh | TDP1 cell noCPT | HT1080NT lethal
CN(c1ccc(/C=C/c2ccccc2)cc1)P1(=O)NCCCO1 (configuration not stated) | -16% | x | x | x | -9% | x
Cc1cccc(C)c1N1CCN(C(c2ccnc3ccccc23)c2nnnn2-c2ccc3c(c2)OCCO3)CC1 (configuration not stated) | 18µM* | u | u | u | 15µM* | u
Cc1ccc(S(=O)(=O)N2CCN(C(=O)c3cc(S(=O)(=O)N(C)C)ccc3N3CCCC3)CC2)cc1 | -12% | -3% | 5% | -16 | -29% | 2%
O=C1c2ccc([N+](=O)[O-])cc2S(=O)(=O)N1Cc1ccccc1 | 15% | -7% | -9% | -94* | 1% | 2%
N=c1ccn(Cc2ccc(Cl)cc2Cl)cc1 | 3.7µM* | -5% | -10%[9.24 µM] | u | 5.2µM* | u
CC(=O)/C=C/c1ccc2ccccc2n1 | 5.2µM* | u | u | -120* | 2.6µM* | u
CCC(CC)NC(=O)Nc1ccc(Cl)cc1Cl | x | 14% | x | x | x | x
CCOc1c(CNCCCSc2nc(C)cc(C)n2)cccc1OC | 21µM* | 0% | -19% | 7 | u | u
COc1ccc(C2CC(c3ccccc3)=NN2S(=O)(=O)c2ccccc2)c(OC)c1 (configuration not stated) | u | -24% | 8% | 3 | 21µM* | 3%
COc1ccc(N2CCN(CCCn3ccc(NC(=O)OCc4ccccc4)nc3=O)CC2)cc1 | 23µM* | -17% | -4% | -14 | 12µM* | 0%
COc1ccc(N2CC(C(=O)N3CCN(C(=O)c4ccco4)CC3)CC2=O)cc1 (configuration not stated) | 9% | 20% | 1% | 0 | -2% | 0%
O=C(/C=C/c1ccccc1)NC(=S)Nc1ccc(N2CCOCC2)cc1 | u | -6% | u | -22 | -30% | 7.9µM*
O=C(c1cc(=O)c2ccccc2o1)N(Cc1ccccc1Cl)C1CCS(=O)(=O)C1 (configuration not stated) | x | -5% | x | x | x | x
CCOC(=O)c1cc(C)n(CC2CCC(C(=O)Nc3ccc(OCC)cc3)CC2)c1C (configuration not stated) | 16µM* | -26% | x | x | 21µM* | x
Cc1cccc(N2C(N)=C(C#N)C3(C(=O)N(Cc4cccc(F)c4)c4ccccc43)C3=C2COC3=O)c1 (configuration not stated) | x | 4% | x | x | x | x
N#Cc1ccc(OCC(=O)c2ccc3c(c2)CCC3)cc1 | x | 3% | x | x | x | x
Cc1ccc(C(c2cccc([N+](=O)[O-])c2)c2ccc(C)s2)s1 | x | 24% | x | x | x | x
Cn1cccc1/C=C1\CCC/C(=C\c2cccn2C)C1=O | u | u | -19% | u | 29µM* | -9%
COc1ccccc1C(CCNCc1ccc(N(C)C)cc1)c1ccc(OC(C)C)cc1 (configuration not stated) | 21µM* | u | u | -101* | 7.3µM* | u
CCOC(=O)C1CCCN(c2nc3c(S(=O)(=O)c4ccc(Br)cc4)nnn3c3ccsc23)C1 (configuration not stated) | u | -25% | x | x | u | x
COc1ccccc1/C=C/C(=O)NC(=S)Nc1ccccn1 | -3% | 3% | 8% | 16 | -6% | 7%
CC(Nc1nc(-c2ccccc2F)nc2ccccc12)c1ccccc1 (configuration not stated) | -22% | 0% | -4% | -90* | u | -16%
CCOC(=O)c1ccc(NC(=O)Cn2nnc(-c3ccccc3F)n2)cc1 | u | 21% | 1% | 9 | u | 5%
CCOC(=O)N1CCC(NC(=O)c2cnn(-c3ccc(F)cc3F)c2C2CCN(C(=O)OC(C)(C)C)CC2)CC1 | 5% | 9% | x | x | -20% | x
Cc1ccsc1C=Nc1ccc(Nc2ccccc2)cc1 | x | -102% | x | x | x | x
SMILES | DT40 TDP1 CPT | 12-LOX inh | HT1080 IDH1KD tx | IL1B secr inh | TDP1 cell noCPT | HT1080NT lethal
Cc1ccc(C(=O)N2CCC(Cc3ccccc3)CC2)cc1S(=O)(=O)N1CCOCC1 | u | u | 4% | -18 | 9.2µM* | -3%
CC1Cc2cc(/C=C(\C#N)c3nc4ccccc4s3)ccc2O1 (configuration not stated) | x | 6% | x | x | x | x
O=C(c1ccc(Cl)cc1)c1cc([N+](=O)[O-])ccc1N1CCOCC1 | 0.73µM* | -13% | 1.2µM* | 45 | 0.82µM* | 1.5µM*
Cc1ccccc1NC(=O)CCN1C(=O)c2ccccc2Sc2ncccc21 | -27% | -6% | x | x | u | x
O=C(Nc1cccc(S(=O)(=O)N2CCCCC2)c1)[C@@H]1CCCN1S(=O)(=O)c1ccccc1C(F)(F)F | u | 94% | 2% | u | 23µM* | -6%
O=C(/C=C/c1ccc(Cl)c([N+](=O)[O-])c1)Nc1ccc(NC(=O)c2ccco2)cc1 | 1% | u | 11% | -4 | 0% | 11%
COc1ccc(-c2cn3nc(N4CCCC(C(=O)Nc5ccc(Cl)cc5C)C4)sc3n2)cc1 (configuration not stated) | u | 0% | x | x | -17% | x
NNC(=O)c1cccc(COc2ccc(Br)cc2)c1 | 21µM* | 11% | 2% | i | u | 3%
O=C(Nc1ccc(F)cc1)N[C@H]1CC[C@@]23CCCN2C(=O)CCC[C@H]3C1Cc1ccccc1 (some centres not stated) | x | -4% | x | x | x | x
O=C(NCCNCc1c[nH]c2ccccc12)c1ccc(F)cc1 | x | 7.9µM* | x | x | x | x
CC1=C(C)C(=O)C(N2CCOCC2)=CC1=O | 16µM* | -25% | -5% | 13 | 15µM* | -5%
O=C(NCc1ccccc1)c1cc(C2CCCN(C(=O)CCCc3ccccc3)C2)on1 (configuration not stated) | 15µM* | 11% | -16% | -24 | 15µM* | -12%
CC(=O)c1ccc(N2CCN(C(=O)COc3ccc(F)cc3)CC2)c(F)c1 | u | -4% | -6% | -16 | 16µM* | -5%
Cc1ccccc1S(=O)(=O)N1CCCC(CCC(=O)NC2CCCCCC2)C1 (configuration not stated) | x | 36% | x | x | x | x
Cc1ccc(S(=O)(=O)N(C)C)cc1NC(=O)C1CCCN(C(=O)c2ccc(Cl)cc2)C1 (configuration not stated) | u | 13% | -6% | 11 | u | -7%
Cc1ccc(NC(=O)c2cc(C)nc3ccccc23)cc1 | 6% | 0% | 1% | 19 | -13% | 6%
CCc1ccc(NC(=O)Cn2c(=O)nc(-c3ccccc3F)c3cc(Cl)ccc32)cc1 | -1% | -9% | x | x | -25% | x

Compound activity from PubChem.
